Most compounds without a hit are left out; they make up all but 4.3% or so of the library.
SMARCA2 activ – SMARCA2 (BRM) function activators, primary screen, cell-based, luminescence, high throughput; MG213 cells, MMTV-luciferase reporter, dexamethasone, overnight; 370,000 tested, 1% active; activation, % at 9.1 µM; AID 652017, 2013; in the data active = activation above about 7.8%
Wnt bcat act – Wnt/beta-catenin pathway activators, primary screen, cell-based, plate reader, single point | activation, % at 9.35 µM | 300,000 tested, 1.2% active | Wnt/beta-catenin reporter cell assay, activator; in the data active = activation above about 30%, passing the limit was not always enough; inconclusive = no clear call, values can overlap the other calls
HSF1 inhib – HSF1 inhibitors in luciferase reporter cells, primary screen, cell-based, NIH3T3, luminescence; NIH3T3-HGL HSE-luciferase, MG132-induced, luminescence 8 h; hits give low values; activity change, negative = inhibition, % at 7.5 µM (by protocol); 300,000 tested, 0.77% active; AID 2098, 2009;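 active = more than half of replicate wells show activity change below -50%, luminescence cut by over half; inconclusive = some wells, but at most half, below -50%; inactive = no replicate well below -50%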;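 also: luciferase reports HSF-1 transcriptional activity via heat shock element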
esBAF inh – Bmi1 luciferase reporter increase in mESCs, primary screen, esBAF inhibitor project, mouse ES cells, Bmi1 luciferase knock-in, single point; 24 h; 100% = twice the neutral-well signal; reporter increase, % at 12.5 µM; 350,000 tested, 2% active; AID 602393, 2012; in the data active = activation above about 40%; inconclusive = no clear call, values can overlap the other calls;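 also: a rise in the Bmi1 reporter signal indicates esBAF inhibition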
MITF TRPM1 HTS – activators of MITF-driven TRPM1 promoter reporter, primary screen, cell-based, SK-MEL-5, luciferase, single point; SK-MEL-5 TRPM1-promoter luciferase, 24 h; % of positive control, neutral wells = 0; activation, % at 12.5 µM; 300,000 tested, 0.75% active; AID 588334, 2011;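 active = mean activation of at least 80% with every replicate also reaching 80%; inconclusive = mean reaches 80% but some replicate falls short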
HSF-1 act – HSF-1 activators, primary screen, NIH3T3-HGL cells, MG132 stress, luminescence, single point. AID 504408, 2011. NIH3T3-HGL HSF-1 luciferase reporter, 8 h; 100% = twice DMSO control signal. 300,000 tested, 1.7% active. activation, % at 9 µM;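 active = mean replicate activation of at least 50% with a set share of replicates each reaching 50%; inconclusive = only one of those two conditions met; inactive = mean below 50% and too few replicates reaching it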
Large screens that a line does not name were inactive.

COc1cc(SC)ccc1C(=O)Nc1nc2ccccc2[nH]1	HSF1 inhib -92
Cc1cccc(OCCOCCSc2ncccn2)c1	none (no result: Wnt bcat act)
O=C(Nc1ccc(Cl)cc1)Nc1csc([N+](=O)[O-])c1	HSF-1 act 84 (no result: esBAF inh, MITF TRPM1 HTS)
CC(=O)Nc1ccc(/C=N/Nc2nc3ccccc3s2)cc1	Wnt bcat act 57, HSF-1 act 68
CC1CCCCN1C(=O)C12CCC(C)(C(=O)C1)C2(C)C (stereo not given)	none
Cc1cccc(C(=O)c2c(N)sc3c2CCC(C)C3)c1 (stereo not given)	none (no result: esBAF inh)
CCCNC(=O)C[C@@H]1CC[C@@H]2[C@@H](COc3ccc(NC(=O)C4CCOCC4)cc3C(=O)N2C)O1	none (no result: SMARCA2 activ, Wnt bcat act, HSF1 inhib, MITF TRPM1 HTS, HSF-1 act)
O=C(c1ccco1)N1CCN(c2ccc(Cl)c(Cl)c2)CC1	esBAF inh 44, HSF-1 act 99
N#C/C(=C\c1ccc(OCc2ccc(F)cc2)cc1)C(=O)Nc1cccc(C(=O)O)c1	Wnt bcat act 51
CN1C(=O)c2cc(NC(=O)c3ccc(F)cc3)ccc2OC[C@H]2O[C@H](CC(=O)NCC3CC3)CC[C@@H]21	none (no result: SMARCA2 activ, Wnt bcat act, HSF1 inhib, MITF TRPM1 HTS, HSF-1 act)
Cc1ccc(/C=N/Nc2ccc(Cl)nn2)cc1	Wnt bcat act 37, MITF TRPM1 HTS 95 (no result: esBAF inh)
CC=Cc1ccc2n(c1=O)C[C@H]1[C@H](CO)[C@@H](C(=O)NCCCN3CCOCC3)N(C)[C@@H]21 (mixture of isomers)	none (no result: SMARCA2 activ, Wnt bcat act, HSF1 inhib, MITF TRPM1 HTS, HSF-1 act)
Cc1ccc(NC(=O)Cn2c([N+](=O)[O-])cnc2C)cc1	none (no result: esBAF inh)
Cc1ccc(O)c(C2=Nc3ccccc3C2(C)C)c1	esBAF inh 67, MITF TRPM1 HTS 98
N#C/C(=C\c1ccc(OCc2ccc(Br)cc2)cc1)C(=O)Nc1cccc(C(=O)O)c1	HSF-1 act 72 (no result: esBAF inh)
N#C[C@H]1[C@@H](c2ccccc2)[C@H](CO)N1C(=O)CN1CCOCC1	none (no result: SMARCA2 activ, Wnt bcat act, HSF1 inhib, MITF TRPM1 HTS, HSF-1 act)
O=C(CCCNC(=O)/C(=C\c1ccccc1F)NC(=O)c1ccccc1)OCc1ccccc1	HSF1 inhib -56 (no result: Wnt bcat act)
CCCc1nnc(NC(=O)CCC(=O)N2CCN(S(=O)(=O)c3ccc(F)cc3)CC2)s1	HSF1 inhib -86
CC(C)(C)c1ccc(OCC(=O)NN2Cc3ccccc3C2=N)cc1	HSF-1 act 92 (no result: esBAF inh)
O=c1cc(NCCO)c2ccccc2o1	none (no result: Wnt bcat act)
COCCn1nnnc1C(c1ccccc1OC)N1CCc2ccccc2C1 (stereo not given)	HSF-1 act 94.9
COC(=O)c1ccc(/C=C/c2nc3ccccc3c(=O)[nH]2)cc1	HSF-1 act 62
C/C(=N\NC(=O)c1ccncc1)c1ccc(NC(=O)c2ccc(Cl)cc2)cc1	none
Cc1ccnc(NC(=O)CNC(=O)c2cccs2)c1	none
Cc1ccc(-c2nn(-c3ccccc3)cc2CN(C)C(=O)CCC(=O)O)cc1C	HSF1 inhib -55.3
COc1cccc(C=NNc2nc3ccccc3s2)c1OC	Wnt bcat act 51 (no result: HSF1 inhib, esBAF inh, HSF-1 act)
COc1ccc(S(=O)(=O)N(C)C[C@@H]2Oc3c(NS(=O)(=O)c4ccc(Cl)cc4)cccc3C(=O)N([C@H](C)CO)C[C@H]2C)cc1	none (no result: SMARCA2 activ, Wnt bcat act, HSF1 inhib, MITF TRPM1 HTS, HSF-1 act)
CCCNC(=O)c1ccc(N2CCC3(CC2)CC(c2cccc(Br)c2)=NO3)c(NC(=O)c2c(Cl)cccc2Cl)c1	none
Cc1cc(C)nc(Sc2ccc([N+](=O)[O-])cc2[N+](=O)[O-])n1	HSF-1 act 65.9 (no result: Wnt bcat act, esBAF inh)
Cc1ccc(Nc2nc(-c3ccncc3)cs2)cc1	Wnt bcat act 43, MITF TRPM1 HTS 88 (no result: esBAF inh)
C/C=C/c1ccc2c(c1)O[C@H](CN(C)S(=O)(=O)c1ccc(C)cc1)[C@H](C)CN([C@H](C)CO)S2(=O)=O	none (no result: SMARCA2 activ, Wnt bcat act, HSF1 inhib, MITF TRPM1 HTS, HSF-1 act)
O=C(C[C@H]1C[C@@H]2c3cc(NC(=O)Nc4ccccc4F)ccc3O[C@@H]2[C@H](CO)O1)NCC1CC1	none (no result: SMARCA2 activ, Wnt bcat act, HSF1 inhib, MITF TRPM1 HTS, HSF-1 act)
C[C@@H]1CCCCO[C@H](CN(C)Cc2ccccc2)[C@@H](C)CN([C@H](C)CO)C(=O)c2cc(NC(=O)C3CCCCC3)ccc2O1	none (no result: SMARCA2 activ, Wnt bcat act, HSF1 inhib, MITF TRPM1 HTS, HSF-1 act)
O=C(C[C@H]1C[C@@H]2c3cc(NC(=O)NC4CCCC4)ccc3O[C@@H]2[C@@H](CO)O1)NCc1ccccc1F	none (no result: SMARCA2 activ, Wnt bcat act, HSF1 inhib, MITF TRPM1 HTS, HSF-1 act)
C[C@@H]1CN([C@H](C)CO)C(=O)c2cc(NC(=O)C3CC3)ccc2O[C@@H]1CN(C)S(=O)(=O)c1ccc(F)cc1	none (no result: SMARCA2 activ, Wnt bcat act, HSF1 inhib, MITF TRPM1 HTS, HSF-1 act)
C/C(=N/NC(=O)c1cccs1)c1cccs1	none (no result: esBAF inh, MITF TRPM1 HTS)

Screens deposited in PubChem BioAssay by several laboratories.
